Among the data in PubChem BioAssay (NCI) are growth inhibition values, retold here.

Structures are written as SMILES. About 79,000 compounds went through this panel and 15% of them were active in at least one assay; those are over-represented in the sample as a whole. Values without a mark were called inactive. Active and inactive are the calls of the source. No stated cut-off is given here; in the data, active means growth inhibition above about 70%; inactive means the rest.

Assay [1] can be described thus: NCI Yeast Anticancer Drug Screen. Data for the rad50 strain (AID 155).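 Further: 0% = growth of vehicle-only cultures of the same strain.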 Conditions: S. cerevisiae rad50 strain growth inhibition; at 50.0 µM; stronger effect = higher value. The gist of the method:
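Vehicle-treated cultures provide the reference for the growth inhibition reported for compound-exposed, repair-deficient yeast.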

Assay [2] is described as follows: NCI Yeast Anticancer Drug Screen. Data for the mec2-1 strain (AID 157). Conditions: S. cerevisiae mec2-1 strain, at 50.0 µM, stronger effect = higher value. The gist of the method:
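Mutant yeast (mec2-1) grown with compound; growth inhibition relative to vehicle control reported.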

Assay [3] in a line: NCI Yeast Anticancer Drug Screen. Data for the sgs1 mgt1 strain (AID 161).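 Further: 0% = growth of cultures given vehicle only.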 Conditions: S. cerevisiae sgs1 mgt1 strain, at 50.0 µM, stronger effect = higher value. The gist of the method: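 Growth of a repair-deficient yeast mutant was monitored after compound treatment and expressed as inhibition relative to vehicle-treated cultures.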
Assay [4] is described as follows: NCI Yeast Anticancer Drug Screen. Data for the cln2 rad14 strain (AID 165).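 Further: 0% = growth equal to vehicle treated cultures.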 The conditions noted are these: S. cerevisiae cln2 rad14 strain, at 50.0 µM, stronger effect = higher value. The gist of the method:
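Readout is yeast growth inhibition versus vehicle-treated controls, using a strain with cln2 and rad14 alterations exposed to compound.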

Assay [5] can be described thus: NCI Yeast Anticancer Drug Screen. Data for the bub3 strain (AID 167). Conditions: S. cerevisiae bub3 mutant strain, at 50.0 µM, stronger effect = higher value. The method in brief: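 Mutant yeast screening strain plus compound; vehicle-treated cultures serve as the 0% inhibition reference.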
Assay [6] in a line: NCI Yeast Anticancer Drug Screen. Data for the mlh1 rad18 strain (AID 175). Conditions: S. cerevisiae mlh1 rad18 strain growth inhibition; at 50.0 µM; stronger effect = higher value. The method in brief:
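Genetically defined yeast (DNA repair-deficient) exposed to compounds; growth inhibition determined relative to vehicle.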

On to `CCOC(=O)C1C(c2ccc(Br)cc2)N(Cc2ccccc2)C(c2ccc(Br)cc2)C(C(=O)OC)S1(=O)=O` (stereo not given), for which the growth inhibition in assay [1] was -42.2%; in assay [2], -49.5%; in assay [3], -16.6%; in assay [4] it was -25.1%; in assay [5] it was -21.4%; in assay [6], -22.1%.
As for `O=S(=O)(O)c1ccc(Nc2ccnc3cc(Cl)ccc23)cc1`, the growth inhibition in assay [1] was -21.4%; in assay [2] it was -32.1%; in assay [3], -39.8%; in assay [4], -3.9%; in assay [5], -29.1%; in assay [6], -10%.
As for `O=C(/C(=N\Nc1ccc([N+](=O)[O-])cc1[N+](=O)[O-])c1ccccc1)c1ccccc1`, the growth inhibition in assay [1] is -11.6%; in assay [2], -11.7%; in assay [3], -2.5%; in assay [4] it was -20.8%; in assay [5] it was 2.95%; in assay [6], -1.3%.
Consider `COc1ccc(C2SCC(=O)N2NC(=O)c2ccc(NC(C)=O)cc2)cc1` (stereo not given), for which the growth inhibition is -50% in assay [1]; -49.5% in assay [2]; -62.5% in assay [3]; -8.9% in assay [4]; -21.7% in assay [5]; -61.5% in assay [6].
`Cc1ccc(Br)c([N+](=O)[O-])c1`: the growth inhibition in assay [1] is 5.1%; in assay [2] it was -4.75%; in assay [3] it was 2.1%; in assay [4], 5.85%; in assay [5], -0.2%; in assay [6], 1.75%.
Take `CCCCCCCCCCCCCC(=O)OCC1OC(n2cc(F)c(=O)[nH]c2=O)C(N)C(OC(=O)CCCCCCCCCCCCC)C1O` (stereo not given): the growth inhibition in assay [1] was 27.4%; in assay [2], 7.4%; in assay [3], 22.5%; in assay [4], 35.3%; in assay [5], 11.6%; in assay [6] it was 24.1%.
`CCCC(=O)OCc1ccc(Cl)c(Cl)c1`: the growth inhibition in assay [1] is 21.6%; in assay [2], 16%; in assay [3] it was 9.45%; in assay [4], 8%; in assay [5] it was 9.15%; in assay [6], -3.85%.
As for `Cc1cc(NS(=O)(=O)c2ccc(NC(=O)c3ccc(Cl)c4c(Nc5ccc(S(=O)(=O)N=C(N)N)cc5)c5ccccc5nc34)cc2)no1`, the growth inhibition in assay [1] is 29.9%; in assay [2] it was 42.1%; in assay [3], 31.6%; in assay [4] it was 34.5%; in assay [5] it was 26.4%; in assay [6], 53.5%.
With `Clc1ccc(OCCSCCCCCCCCCCSCCOc2ccc(Cl)cc2)cc1`, the growth inhibition is -2% in assay [1]; -3.4% in assay [2]; 13.9% in assay [3]; -24% in assay [4]; -8.7% in assay [5]; -21.1% in assay [6].
As for `N#CCCOCc1ccccc1`, the growth inhibition was -46.8% in assay [1]; -23.8% in assay [2]; -1.05% in assay [3]; -3.15% in assay [4]; -15.1% in assay [5]; 0.55% in assay [6].
With `O=CNCCN(C=O)CCO`, the growth inhibition in assay [1] was -28.6%; in assay [2] it was -29.9%; in assay [3], -31.9%; in assay [4] it was 1.85%; in assay [5], -12%; in assay [6] it was -9.55%.
Consider `COC1/C=C/OC2(C)Oc3c(C)c(O)c4c(c3C2=O)C(N)=C(Nc2ccccc2)C(=NC(=O)C(C)=CC=CC(C)C(O)C(C)C(O)C(C)C(OC(C)=O)C1C)C4=O` (stereo not given), for which the growth inhibition was 15.5% in assay [1]; 45.5% in assay [2]; 41.9% in assay [3]; 46.5% in assay [4]; 16.9% in assay [5]; 39.9% in assay [6].
With `Oc1ccccc1CNCCNCc1ccccc1O`, the growth inhibition in assay [1] was -12.2%; in assay [2] it was -14.1%; in assay [3] it was 1.6%; in assay [4], 17.6%; in assay [5], -4.5%; in assay [6], -36.2%.
`NC(=O)C(=CNC(=S)Nc1ccc(S(N)(=O)=O)cc1)C(N)=O`: the growth inhibition is -10.1% in assay [1]; -31.1% in assay [2]; -16.4% in assay [3]; 2.9% in assay [4]; -10.4% in assay [5]; 0.5% in assay [6].
For the compound `CC1(C)CC(C)(Br)C(Br)C(=O)C1C(O)(C(F)(F)F)C(F)(F)F` (stereo not given), the growth inhibition in assay [1] was 99.5% (active); in assay [2], 99.8% (active); in assay [3], 99.8% (active); in assay [4], 99.2% (active); in assay [5] it was 99.6% (active); in assay [6], 99.8% (active).
Turning to `CCOC(=O)/C=C/C(=O)N1CCN(C(=O)/C=C/C(=O)OCC)C(C)C1` (stereo not given), the growth inhibition was -3.3% in assay [1]; -40.8% in assay [2]; -6.7% in assay [3]; 4.25% in assay [4]; -41.5% in assay [5]; -15.9% in assay [6].
On to `O=C(C[n+]1ccccc1CCCO)c1ccc(F)cc1`, for which the growth inhibition in assay [1] was 3.55%; in assay [2], -19.7%; in assay [3], 4.6%; in assay [4] it was 28.3%; in assay [5] it was 3%; in assay [6], 8.45%.
For the compound `CN=C(NN)NS(=O)(=O)c1cc(C)c(Cl)cc1S`, the growth inhibition in assay [1] is -12.6%; in assay [2], -22.8%; in assay [3] it was -11.7%; in assay [4], -10.9%; in assay [5], 3.4%; in assay [6] it was 7.05%.
`CCCCNC(=O)NC/C(Br)=C/Br`: the growth inhibition in assay [1] was 1.75%; in assay [2], 5.15%; in assay [3], 1.4%; in assay [4] it was -3.75%; in assay [5], 1.85%; in assay [6] it was -5.2%.
For the compound `O=C1CN(N2C(=O)CSC2C23CC4CC(CC(C4)C2)C3)C(=O)CN1c1ccccc1` (stereo not given), the growth inhibition in assay [1] was 7.2%; in assay [2], 2.1%; in assay [3], 13%; in assay [4], 24.8%; in assay [5], -2.6%; in assay [6], 12.8%.
